Bioassay records as filed in PubChem.
G9a inh = qHTS Assay for Inhibitors of Histone Lysine Methyltransferase G9a. Histone-lysine N-methyltransferase EHMT2 (Homo sapiens), Q96KQ7. G9a H3K9 monomethylation, AlphaScreen, 2 h. Potency, µM (titrated, usually from 102 µM), without a hit: at the highest dose activity, negative = inhibition, hits mostly inhibitors. 350,000 compounds, 8.8% hits; also: % is scaled to controls: 0 for no effect and ±100 for the full control effect; nearly all actives have a fitted effect of over 75% in size
Target sequence (Q96KQ7 913-1193 limits assumed): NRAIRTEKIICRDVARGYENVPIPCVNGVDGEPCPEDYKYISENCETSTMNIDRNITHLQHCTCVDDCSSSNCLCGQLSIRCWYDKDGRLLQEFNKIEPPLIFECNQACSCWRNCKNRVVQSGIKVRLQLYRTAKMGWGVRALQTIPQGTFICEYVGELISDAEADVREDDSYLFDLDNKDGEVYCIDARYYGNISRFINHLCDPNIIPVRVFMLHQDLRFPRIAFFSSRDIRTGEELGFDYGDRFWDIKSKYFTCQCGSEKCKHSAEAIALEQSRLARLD
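Quantitative HTS format: methyltransferase activity on a biotin-tagged H3K9 peptide is measured by AlphaScreen, using a rabbit anti-monomethyl-H3K9 antibody with streptavidin donor and anti-IgG acceptor beads. Final levels are 20 nM enzyme, 500 nM peptide, 20 uM SAM; 2 h RT.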
HP1b chromo inh = HTS for Inhibitors of HP1-beta Chromodomain Interactions with Methylated Histone Tails | AlphaScreen HP1-beta / biotin-H3K9me3 peptide binding | Potency, µM (highest dose often 114 µM), inactives show at the highest dose activity change, negative = inhibition, usual class: inhibitors | 390,000 compounds, 0.56% hits; also: nearly all actives have a fitted effect of over 70% in size
Target sequence (P83916 whole entry, looked up): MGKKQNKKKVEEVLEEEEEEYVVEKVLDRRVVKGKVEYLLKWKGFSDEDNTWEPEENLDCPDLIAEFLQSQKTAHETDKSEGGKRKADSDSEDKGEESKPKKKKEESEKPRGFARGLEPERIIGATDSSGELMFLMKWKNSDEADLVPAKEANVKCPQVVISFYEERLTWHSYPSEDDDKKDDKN
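Compound inhibition of the preformed complex between 50 nM HP1-beta and 50 nM biotinylated H3K9me3 peptide was read by AlphaScreen. Buffer was PBS pH 7.4 with 0.01% Tween-20. Incubations ran 30 min at room temperature, with 10 ug/mL donor/acceptor beads.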
BAZ2B block = qHTS Assay for Inhibitors of BAZ2B. AID 504333, 2011. 360,000 compounds, 4.4% hits. AlphaScreen BAZ2B-H3K14Ac peptide displacement. Potency, µM (highest dose often 114 µM), for inactives: at the top dose activity change, negative = inhibition, hits mostly inhibitors; also: % is scaled to controls: 0 for no effect and ±100 for the full control effect; nearly all actives have a fitted effect of over 60% in size
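BAZ2B (50 nM) with biotin-H3(5-23)K14Ac peptide (50 nM) in PBS pH 7.4, 0.01% Tween-20, preformed 30 min, then compound 30 min at room temperature; top concentration 110uM. AlphaScreen streptavidin donor/nickel chelate acceptor beads (10 ug/mL final), 20 min dark, signal read.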
JMJD2A Tudor inh = qHTS Assay for Inhibitors of JMJD2A-Tudor Domain. Lysine-specific demethylase 4A (Homo sapiens), O75164. AlphaScreen JMJD2A-Tudor / H3K4me3 peptide binding. Potency, µM (series often up to 114 µM), without a hit: at the highest dose activity change, negative = inhibition, most hits filed as inhibitors. 390,000 compounds, 4.4% hits. AID 504339, 2011; also: % is scaled to controls: 0 for no effect and ±100 for the full control effect; nearly all actives have a fitted effect of over 50% in size
PLK1 PBD block = qHTS for Inhibitors of PLK1-PDB (polo-like kinase 1 - polo-box domain): Primary Screen; AID 720504, 2013; 360,000 compounds, 2.8% hits; Plk1 PBD binding of FITC phosphopeptide, fluorescence polarization; Serine/threonine-protein kinase PLK1 (Homo sapiens), P53350; Potency, µM, inactives show max response, negative = inhibition, usual class: inhibitors; also: series mostly up to about 57 µM; % is scaled to controls: 0 for no effect and ±100 for the full control effect; nearly all actives have a fitted effect of over 65% in size
ALOX12 inh = Primary qHTS assay for inhibitors of human arachidonate 12S-lipoxygenase (ALOX12): Round 2; Polyunsaturated fatty acid lipoxygenase ALOX12 (Homo sapiens), P18054; purified 12hLO, xylenol orange hydroperoxide absorbance; Potency, µM (top dose mostly 108 µM), without a hit: at the top dose activity change, negative = inhibition, actives largely listed as inhibitors; 580,000 compounds, 1.1% hits; AID 1671190, 2021; also: % is scaled to controls: 0 for no effect and ±100 for the full control effect
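Purified human 12hLO (150 nM final) in 25 mM Hepes, 0.01% Triton X-100, pH 7.0 was preincubated 15 min at room temperature with compound. Then 40 uM arachidonic acid was added, 30 min. Hydroperoxide was read by Fe-XO absorbance ratio 573/405 nm.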
An asterisk follows results filed as active; i = inactive; ? = inconclusive; . = no result given; [ ] = another dose, or the depositor's remark. In the library only some 9% were active in any assay of this set; here they are far more common. Calls follow the shape of the dose curve; as a rule, active = well fitted curve in the direction sought with a large enough effect; inconclusive = small, poorly fitted or top-dose-only effect, or another doubt; inactive = no such curve, though single readings can be large; an effect the other way counts as inactive or inconclusive. Potency is read from the fitted curve at half-maximal effect.

SMILES	G9a inh	HP1b chromo inh	BAZ2B block	JMJD2A Tudor inh	PLK1 PBD block	ALOX12 inh
O=c1nc(SCc2c(F)cccc2Cl)nc(-c2ccccc2)[nH]1	-3.9%	38.2%	-0.4%	0.7%	26.7µM*	-9.2%
CC(=O)N1CCN(C(=S)c2ccc(Cl)cc2)CC1	25.1µM*	?	40.8%	-6.6%	21.2µM*	1.8%
CC(C)CNS(=O)(=O)c1cc(C(=O)O)c(Cl)cc1Cl	?	19.5%	-36.4%	0.7%[11.4 µM]	-2.1%	-16.8%
COc1ccc(C2CC3(CC(C)(C)NC(=S)N3)Oc3cc(O)cc(C)c32)cc1OC (stereo unspecified)	?	1.1%	.	?	-13.1%	?
COC(=O)c1ccc2nc(NC(=O)COC(=O)CSc3nc(C)cc(C)n3)sc2c1	12.6µM*	30.4%	?	-6.3%	-3.1%	-18.8%
O=c1c2c(nc3cc[nH]n13)CN(S(=O)(=O)c1cccc(C(F)(F)F)c1)CC2	.	.	.	.	.	-14.7%
COc1ccc(OC)c(NC(=O)CCNC(=O)N2CC(=O)Nc3ccccc32)c1	.	.	.	.	-14.9%	?
C/C(CCN1CCc2nc(-c3ccccc3)c(-c3ccccc3)cc2C1)=N\O[C@@H](C)c1cc(-c2c(C)cc(C)cc2C)no1	?	27.2%	-25.6%	-22.3%	-1.1%	.
COc1ccc(N2C(=O)CC(Sc3ncccc3C(=O)O)C2=O)cc1 (stereo unspecified)	?	42.7%	1.5%	-1.1%	-3.5%	3.2%
O=C(NCc1ccncc1)C(=O)N/N=C/c1ccc(OCc2ccccc2)cc1	0.1%	11.0%	-7.3%	-20.6%	-15.2%	0.0%
O=C(COC(=O)c1ccc(CN2CCCC2=O)cc1)Nc1ccc(F)cc1	20.2%[12.7 µM]	25.8%	-0.3%	8.4%	7.5%	-3.8%
O=C(COc1ccccc1)NCc1n[nH]c(=S)n1-c1ccccc1	20µM*	39.5%	-17.9%	8.91µM*	-1.0%	-10.9%
CN(C)c1ccc(NC(=O)CCN2CCN(c3ccccn3)CC2)cc1	50.1µM*	3.3%	-28.8%	-32.4%	3.5%	6.8%
CCCCN1C[C@H](C)[C@@H](CC(=O)NCc2ccccc2)C1=O	44.7µM*	62.0%	-25.0%	-11.4%	-21.6%	-1.8%
O=C(CCC1CCCCC1)NCc1ccc(Cl)cc1	.	.	.	.	.	-19.0%
CC(NC(=O)C1CCN(c2cc(C(F)(F)F)ncn2)CC1)c1ccccc1 (stereo unspecified)	.	.	.	.	.	44.7µM*
S=c1[nH]nc(-c2ccncc2)n1/N=C/c1cn(-c2ccccc2)nc1-c1ccccc1	?	64.6%	21.1%	-18.3%	-8.2%	0.0%
COc1ccc(C(=S)N2CCOCC2)cc1OS(=O)(=O)c1ccc(Br)cc1	44.7µM*	-11.3%	-38.9%	-27.4%	-18.7%	i
CCOc1ccc2nc(SCC(=O)NCc3ccc(OC)cc3)[nH]c2c1	8.3%	28.7%	5.7%	13.0%	-1.1%	-7.5%
O=S(=O)(NCC(Nc1ccccc1)c1ccccc1)c1ccc(Cl)cc1 (stereo unspecified)	-43.4%[59 µM]	9.9%	-8.5%	-21.2%	3.3%	-27.9%
N#Cc1cc2c(nc1SCC(=O)N1CCCCC1)CCCC2	-3.7%[12.7 µM]	31.0%	-5.4%	6.9%	-7.0%	-0.3%
COc1ccc(-c2sc3cc(OC)c(OC)cc3c2C#CC2(O)CCCCC2)cc1	-32.9%[0.501 µM]	20.1%	79.4µM*	-26.1%	-3.6%	-21.9%
Cc1cc(C)c(C(=O)Cn2cnc3cc([N+](=O)[O-])ccc3c2=O)cc1C	?	3.2%	-16.8%	-30.1%	-9.6%	16.9%
Cc1ccc(NC(=O)CNC(=O)Cn2c(C)cc3ccccc3c2=O)cc1F	8.8%[59 µM]	39.9%	7.3%	-2.4%	.	-23.1%
COc1ccccc1CN1CCN(C(=O)c2ccncc2)CC1	?	?	25.1µM*	7.94µM*	-0.5%	?
SMILES	G9a inh	HP1b chromo inh	BAZ2B block	JMJD2A Tudor inh	PLK1 PBD block	ALOX12 inh
O=C(NCc1ccccc1)c1cccn1-c1nnc(N2CCCC2)s1	-1.1%[59 µM]	23.4%	-12.5%	-3.2%	.	-27.4%
CC1=NN(C(N)=S)C(=O)C1N=Nc1ccccc1C (stereo unspecified)	0.6%[59 µM]	-1.0%	-10.8%	-25.0%	-17.5%	0.0%
Cc1cccc(C)c1Nc1nnc(SCc2nc3ccccc3s2)s1	8.91µM*	20.3%	-0.6%	-29.1%	-23.9%	2.7%
O=S1(=O)CCC(NC(=S)NCCNC(=S)NC2CCS(=O)(=O)C2)C1 (stereo unspecified)	50.1µM*	39.4%	8.9%	-10.1%	-8.9%	-0.6%
CN(C)c1ccc(/C=N/NC(=O)CNC(=O)c2ccc3c(c2)OCCO3)cc1	?	28.6%	-32.3%	-25.8%	-10.3%	2.2%
Cn1nc(C(=O)Nc2cccc(S(=O)(=O)N3CCCCC3)c2)c2ccccc2c1=O	39.8µM*	10.8%	-23.3%	-17.0%	-3.0%	1.6%
Cc1cccnc1C(NC(=O)C1CCN(CCOc2ccc(F)cc2)CC1)c1ccc(F)cc1 (stereo unspecified)	.	.	.	.	-5.1%	?
COCCn1c(SCC(=O)c2ccc(Cl)cc2)nnc1C(C)C	11.2µM*	-11.1%	0.2%	50.1µM*	?	?
O=C(C[C@@H]1O[C@H](CNC(=O)c2ccccc2)[C@@H](O)[C@H]1O)NCCN1CCOCC1	.	.	.	.	.	74.7%[176 µM]
CCOC(=O)C1=C(C)N=c2s/c(=C\c3cccc(OCC(=O)O)c3)c(=O)n2C1c1ccccc1OC (stereo unspecified)	39.8µM*	-13.6%	50.1µM*	?	0.0%	2.7%
CCCn1c(=S)[nH]c2cc(C(=O)NCC3CCCO3)ccc2c1=O (stereo unspecified)	10µM*	50.9%	-7.6%	-1.4%	0.1%	12.3%[57.4 µM]
CCNc1nc(NC(C)C)nc(Oc2ccc(/C=N/O)cc2)n1	-8.7%[59 µM]	?	8.5%	?	4.74µM*	-17.6%
COc1ccc(OC)c(C2/C(=C(\O)c3ccc4c(c3)OCCO4)C(=O)C(=O)N2CC2CCCO2)c1 (stereo unspecified)	2.8%	10.2%	-18.6%	?	-2.2%	?
C#CCOCCOCCOCCNc1nc(N2CCN(C(=O)CCCCCCCCCCNC(=O)[C@H](CCCN=C(N)N)n3cc(C[C@@H](C)CC)nn3)CC2)nc(N2CCN(C(=O)CCCCCCCCCCNC(=O)[C@@H]([C@H](C)CC)n3cc(CCCCCN)nn3)CC2)n1	10.4%[2.33 µM]	.	56.2µM*	.	.	.
CCOc1ccccc1C=NNC(=O)CCCCC(=O)NN=Cc1ccccc1OCC	.	38.9%	.	-2.8%	1.2%	11.8%
CC(=O)N1c2ccccc2C(=O)C1N1CCN(c2cccc(Cl)c2)CC1 (stereo unspecified)	-10.5%[59 µM]	22.9%	-25.2%	-20.1%	.	?
COc1ccc(NC(=O)c2ccc(-n3cccn3)nc2)cc1	3.1%	14.5%	-2.3%	-16.3%	-6.6%	-32.9%
COc1ccc(-c2cc(C(=O)N3CCOCC3)c3c(C4CCCN4)nn(C)c3n2)cc1 (stereo unspecified)	.	.	.	.	.	-0.7%[6.33 µM]
